Screening results from PubChem.
PAX8 inh HTS: lowers PAX8-driven luciferase in RMG-I cells. AID 652154. 360,000 tested, 1.2% active. RMG-I TPO-luciferase reporter, SteadyGlo, 24 h. inhibition, % at 12.6 µM;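 active = mean replicate inhibition at least 60% with every replicate also reaching 60%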;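 note: luciferase light reporting Pax8 driven TPO promoter activity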
Peg3 prom inh: inhibitors of Peg3 promoter; AID 588405; inhibition, % at 20 µM; 360,000 tested, 1.7% active; HeLa PEG-Prom luciferase reporter, luminescence, overnight;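 active = inhibition of at least 50% at 20 µM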
EWS-Fli inh: inhibitors of EWS/Fli oncoprotein transcriptional activity; A673 NR0B1-luciferase reporter, viability-normalised; inhibition, % at 12.6 µM; 350,000 tested, 0.67% active;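 active = mean inhibition of at least 50% after viability correction, with every replicate also passing that limit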;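 note: firefly luciferase signal divided by Alamar Blue viability fluorescence both relative to DMSO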
ABHD5-PLIN5 inh: blocks binding of human ABHD5 to perilipin-5; AID 602281; inhibition, % at 4 µM; 360,000 tested, 0.78% active; Split G. princeps luciferase complementation, luminescence, 4 h;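 active = inhibition above the mean inhibition across every tested compound plus 3 SD, cut at about 22% in these data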
Target sequence (Q00G26 whole entry, looked up): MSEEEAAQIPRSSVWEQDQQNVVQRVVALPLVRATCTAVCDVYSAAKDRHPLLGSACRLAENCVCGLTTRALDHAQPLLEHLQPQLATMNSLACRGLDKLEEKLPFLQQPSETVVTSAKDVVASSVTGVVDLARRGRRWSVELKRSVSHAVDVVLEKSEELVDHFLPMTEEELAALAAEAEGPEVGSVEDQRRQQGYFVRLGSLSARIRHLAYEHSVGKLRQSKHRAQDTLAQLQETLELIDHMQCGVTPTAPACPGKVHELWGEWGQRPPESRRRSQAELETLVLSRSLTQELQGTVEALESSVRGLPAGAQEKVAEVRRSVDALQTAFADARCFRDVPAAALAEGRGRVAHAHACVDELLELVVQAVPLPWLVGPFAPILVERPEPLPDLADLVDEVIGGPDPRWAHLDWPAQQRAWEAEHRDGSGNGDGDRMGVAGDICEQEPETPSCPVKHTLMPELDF
Target sequence (Q8WTS1 whole entry, looked up): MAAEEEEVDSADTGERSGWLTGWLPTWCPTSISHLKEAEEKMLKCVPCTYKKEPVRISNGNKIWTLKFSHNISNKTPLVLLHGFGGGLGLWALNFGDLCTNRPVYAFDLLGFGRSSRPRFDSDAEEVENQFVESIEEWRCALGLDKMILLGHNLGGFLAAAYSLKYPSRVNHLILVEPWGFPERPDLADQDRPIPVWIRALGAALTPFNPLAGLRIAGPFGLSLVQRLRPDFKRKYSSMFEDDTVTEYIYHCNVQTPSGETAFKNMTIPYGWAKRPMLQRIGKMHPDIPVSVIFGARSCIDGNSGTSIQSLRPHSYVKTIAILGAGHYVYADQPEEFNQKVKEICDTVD
MITF TRPM1 inh: reduces MITF-dependent TRPM1 promoter luciferase signal; AID 488899; SK-MEL-5 TRPM1 promoter luciferase, 24 h; 330,000 tested, 0.83% active; inhibition, % at 12.5 µM;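 active = mean inhibition across replicates of 60% or more, whatever share of single replicates reaches that level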
Shn3 3UTR inh: reduces Shn3 3'UTR luciferase signal in osteoblasts | Clone20 osteoblast Shn3 3'UTR firefly luciferase, 24 h | inhibition, % at 12.5 µM | 360,000 tested, 0.52% active | AID 588674;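 active = mean inhibition of at least 75% with every replicate also reaching 75%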
DNA binder FP: binds DNA displacing acridine orange; AC35, µM (top dose mostly 68 µM); shares compounds with EWS-Fli inh; AID 720586; salmon sperm DNA acridine orange fluorescence polarization; 640 tested, 2% active;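 active = fitted curve reaches a 35% signal fall AC35 below twice the sample's top valid tested dose, actives reach about 48 µM in these data; inactive = the rest, including activity in the rising direction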;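 note: lower polarization ratio signals compound binding to DNA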
Numbers stand for hits; . = inactive; / = no result shown. This is a sample that favours compounds with a hit; in the whole collection about 3% have one here.

SMILES | PAX8 inh HTS | Peg3 prom inh | EWS-Fli inh | ABHD5-PLIN5 inh | MITF TRPM1 inh | Shn3 3UTR inh | DNA binder FP
O=C(Nc1ccc(NC(=O)c2cc3ccccc3o2)cc1)c1ccc2c(c1)OCCO2 | . | 77.7 | 58.5 | . | . | . | .
C[C@@H]1CCCCO[C@@H](CN(C)Cc2ccc(C(F)(F)F)cc2)[C@H](C)CN([C@H](C)CO)C(=O)c2cc(NC(=O)CCCN(C)C)ccc2O1 | / | / | . | / | / | / | /
COC(=O)C[C@@H]1CC[C@@H]2[C@@H](COc3ccc(NC(=O)Nc4cccc(C#N)c4)cc3C(=O)N2C)O1 | . | / | 76.3 | / | / | / | .
COc1ccc(C(C)(O)c2nc(-c3cccc(F)c3)cs2)cc1 (stereo not given) | . | . | 53 | . | / | . | .
CN1CCN(c2nc(-c3cccs3)nc3ccccc23)CC1 | . | . | . | . | . | . | /
CCOc1ccc(OCc2ccc(C(=O)NN=Cc3ccc[nH]3)cc2)cc1 | . | . | 57 | . | / | . | .
Cc1ccc(/C=C2\SC(=S)N(CCC(=O)NNC(=O)c3ccccc3O)C2=O)cc1 | . | . | 51 | . | . | . | .
OC[C@H]1[C@@H](c2ccc(C#CC3CCCC3)cc2)[C@@H]2CN(CCC(F)(F)F)CCCCN12 | . | / | 52 | / | / | / | .
CN1C(=O)c2cc(NC(=O)c3ccc(Cl)cc3)ccc2OC[C@@H]2O[C@@H](CC(=O)NCc3cccc(F)c3)CC[C@H]21 | . | / | 61.3 | / | / | / | .
O=C(CSc1nnc(-c2ccncc2)n1Cc1ccco1)Nc1ccccc1Cl | . | . | / | . | . | . | /
COCCCN1C(=O)[C@@]2(Cc3ccccc31)c1ccccc1C(=O)N(C1CCCCC1)[C@H]2c1ccc(CO)cc1 | . | / | . | / | / | / | /
Cc1noc(C)c1NC(=O)N(C)C[C@H]1Oc2c(NC(=O)C3CCOCC3)cccc2C(=O)N([C@@H](C)CO)C[C@H]1C | / | / | . | / | / | / | /
COc1ccc(CC(N)c2csc(Nc3nccc(C(F)(F)F)n3)n2)cc1 (stereo not given) | . | . | . | . | / | . | /
CCCC#Cc1ccc(CC[C@H]2O[C@H]3CC[C@@H](CO)O[C@H]3C[C@H]2NS(=O)(=O)c2ccccc2)cc1 | . | / | / | / | / | / | /
COC(=O)C[C@@H]1C[C@@H]2c3cc(N)ccc3O[C@@H]2[C@H](CO)O1 | . | / | . | / | / | / | /
Cc1nc(N)nc(N)c1CCCc1ccc(Cl)c(Cl)c1 | . | . | 75 | . | . | . | .
CCCCC[C@H](C)N1C[C@H](COCc2ccccc2)Oc2cc(N3CC[C@@H](N(C)C)C3)ccc2S1(=O)=O | . | / | 59 | . | / | / | .
CCc1ccc(Cn2ncc3c(C(=O)O)cc(C)nc32)cc1 | . | . | 75 | . | . | . | .
O=S(=O)(Cc1ccccc1)N1CCCCN2[C@H](CO)[C@H](c3ccc(-c4ccccc4)cc3)[C@H]2C1 | . | / | . | / | / | / | /
COc1ccc(CN(C)C[C@H]2OCCCC[C@H](C)Oc3ccc(NC(=O)Nc4cccc5ccccc45)cc3C(=O)N([C@@H](C)CO)C[C@H]2C)cc1 | . | / | . | / | / | / | /
C[C@@H]1CCCCO[C@@H](CN(C)Cc2ccc3c(c2)OCO3)[C@@H](C)CN([C@H](C)CO)C(=O)c2cc(NC(=O)Nc3cccc4ccccc34)ccc2O1 | . | / | . | / | / | / | /
CN(C)C(=O)c1ccc(-c2ccccc2[C@@H]2[C@@H](CO)N(C(=O)C3CC3)[C@H]2C#N)cc1 | / | / | 61 | / | / | / | .
COc1ccc(C(O)C(CN2CCOCC2)c2ccccc2)cc1F (stereo not given) | . | . | / | . | . | . | /
O=C(C1CCCCC1)N1CC2(C1)[C@H](c1ccccc1)[C@@H](CO)N2Cc1ccccc1F | . | / | . | / | / | / | /
CN(C)CCCNC(=O)C[C@@H]1CC[C@@H](NC(=O)Cc2cccnc2)[C@H](CO)O1 | . | / | . | / | / | / | /
COc1ccccc1CN1C(=O)c2ccccc2[C@](Cc2ccccc2I)(C(=O)NCc2ccccc2)[C@@H]1c1ccc(CO)cc1 | . | / | . | / | / | / | /
CNC[C@H](CC1CCCCC1)NC[C@H](CO)NCCc1cccc(C(F)(F)F)c1 | 72 | 101 | 61 | . | . | . | .
